Assay results reported in the supplement of paper PMC10849652.
The full data set covers some 7,900 targets. This sample favours those with a hit. About 0.6% of all pairs of compound and target were hits. A number with no mark means an inactive call.

Legend:
Assay in all cases: log2 fold change, soluble protein after heating vs DMSO (PISA); higher = thermal stabilisation; K562 cells, 10 uM, 30 min; active = over 0.2 and 3.5 SD of the protein, either way, in both replicates (recomputed)
[1] = compound: C#Cc1cccc(Nc2ncnc3cc(OCCOC)c(OCCOC)cc23)c1 [erlotinib]
Procedure, shortened: (§1)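 Quantification of soluble protein used TMTpro 16plex LC-MS/MS, with channel sums equalised. Samples were the supernatant after 21,000xg for 90 min of pooled aliquots from K562 cells (2×10^6 cells/mL) treated with 10 μM compound for 30 min, heated for 3 min over 48°C-58°C, and extracted in PBS with 0.5% NP-40 at 4°C. Values, from duplicates, describe thermal stability against control samples on a log2 fold-change scale.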

[2] = compound: C/C(=N\NC(=O)C1=CC(=CC=C1)S(=O)(=O)N2CCOCC2)/C3=C(C=CC(=C3)Cl)O
Procedure, shortened: as §1

[3] = compound: C1=CC(=C(C=C1Cl)C2=NC3=NC=CN=C3C(=N2)NC4=CC=NC=C4)F
Procedure, shortened: as §1

[4] = compound: C1=CC(=CC=C1C2=NC3=C(N2)C=C(C=C3)C(=O)N)OC4=CC=C(C=C4)Cl
Procedure, shortened: as §1

[5] = compound: C1=CC2=C(C=CC(=C2)/C=C\3/C(=O)NC(=NCC4=CC=CS4)S3)N=C1
Procedure, shortened: as §1

[6] = compound: C1=CC2=NC=CN=C2C=C1/C=C/3\C(=O)NC(=O)S3
Procedure, shortened: as §1

[7] = compound: C1=CC=C(C=C1)C2=NC(=C(N2)C3=CC=NC=C3)C4=CC(=C(C=C4)Cl)O
Procedure, shortened: as §1

[8] = compound: C1=CC=C2C(=C1)C3=NNC4=CC=CC(=C43)C2=O
Procedure, shortened: as §1

[9] = compound: C1CCN(C1)C(=O)NC2=CC=CC(=C2)NC3=NC=C(C(=N3)NCCC4=CN=CN4)Br
Procedure, shortened: as §1

[10] = compound: C1CN(CCC1(CC2=CC=C(C=C2)Cl)N)C3=NC=NC4=C3C=CN4
Procedure, shortened: as §1

Chain of UniProt Q9UK41 (Q9UK41 whole entry, looked up): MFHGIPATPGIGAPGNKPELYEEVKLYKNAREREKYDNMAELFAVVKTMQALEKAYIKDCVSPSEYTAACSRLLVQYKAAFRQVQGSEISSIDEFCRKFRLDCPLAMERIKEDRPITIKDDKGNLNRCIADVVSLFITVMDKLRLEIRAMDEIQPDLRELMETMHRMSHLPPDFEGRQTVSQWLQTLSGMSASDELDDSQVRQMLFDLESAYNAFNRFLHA
Chain of UniProt Q96FX7 (Q96FX7 whole entry, looked up): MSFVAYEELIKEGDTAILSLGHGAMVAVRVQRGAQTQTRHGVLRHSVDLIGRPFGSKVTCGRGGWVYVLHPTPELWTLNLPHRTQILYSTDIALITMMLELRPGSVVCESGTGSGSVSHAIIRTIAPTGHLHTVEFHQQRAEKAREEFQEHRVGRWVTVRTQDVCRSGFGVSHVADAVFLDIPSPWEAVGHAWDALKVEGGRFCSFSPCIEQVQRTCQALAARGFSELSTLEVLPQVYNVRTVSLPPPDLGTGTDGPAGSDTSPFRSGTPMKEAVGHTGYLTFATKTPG
Chain of UniProt P13010 (P13010 whole entry, looked up): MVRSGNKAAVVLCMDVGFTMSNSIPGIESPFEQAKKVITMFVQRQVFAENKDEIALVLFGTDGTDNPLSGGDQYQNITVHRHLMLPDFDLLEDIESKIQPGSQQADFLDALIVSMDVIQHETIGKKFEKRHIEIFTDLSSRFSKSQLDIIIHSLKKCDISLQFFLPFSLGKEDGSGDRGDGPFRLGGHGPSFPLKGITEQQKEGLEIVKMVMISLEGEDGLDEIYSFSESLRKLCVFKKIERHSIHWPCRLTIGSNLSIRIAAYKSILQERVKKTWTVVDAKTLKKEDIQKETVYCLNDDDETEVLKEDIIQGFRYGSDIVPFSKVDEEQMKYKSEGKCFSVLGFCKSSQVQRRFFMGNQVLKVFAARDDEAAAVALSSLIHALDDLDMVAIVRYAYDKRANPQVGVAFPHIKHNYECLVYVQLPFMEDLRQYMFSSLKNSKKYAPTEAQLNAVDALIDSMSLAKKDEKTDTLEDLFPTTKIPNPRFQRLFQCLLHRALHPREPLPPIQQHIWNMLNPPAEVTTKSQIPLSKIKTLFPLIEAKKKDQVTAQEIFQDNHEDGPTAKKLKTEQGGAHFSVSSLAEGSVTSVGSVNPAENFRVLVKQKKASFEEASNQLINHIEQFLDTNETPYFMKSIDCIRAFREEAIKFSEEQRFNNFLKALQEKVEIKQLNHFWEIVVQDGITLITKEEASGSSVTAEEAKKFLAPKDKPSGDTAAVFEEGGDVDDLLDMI
Chain of UniProt Q9Y2L5 (Q9Y2L5 whole entry, looked up): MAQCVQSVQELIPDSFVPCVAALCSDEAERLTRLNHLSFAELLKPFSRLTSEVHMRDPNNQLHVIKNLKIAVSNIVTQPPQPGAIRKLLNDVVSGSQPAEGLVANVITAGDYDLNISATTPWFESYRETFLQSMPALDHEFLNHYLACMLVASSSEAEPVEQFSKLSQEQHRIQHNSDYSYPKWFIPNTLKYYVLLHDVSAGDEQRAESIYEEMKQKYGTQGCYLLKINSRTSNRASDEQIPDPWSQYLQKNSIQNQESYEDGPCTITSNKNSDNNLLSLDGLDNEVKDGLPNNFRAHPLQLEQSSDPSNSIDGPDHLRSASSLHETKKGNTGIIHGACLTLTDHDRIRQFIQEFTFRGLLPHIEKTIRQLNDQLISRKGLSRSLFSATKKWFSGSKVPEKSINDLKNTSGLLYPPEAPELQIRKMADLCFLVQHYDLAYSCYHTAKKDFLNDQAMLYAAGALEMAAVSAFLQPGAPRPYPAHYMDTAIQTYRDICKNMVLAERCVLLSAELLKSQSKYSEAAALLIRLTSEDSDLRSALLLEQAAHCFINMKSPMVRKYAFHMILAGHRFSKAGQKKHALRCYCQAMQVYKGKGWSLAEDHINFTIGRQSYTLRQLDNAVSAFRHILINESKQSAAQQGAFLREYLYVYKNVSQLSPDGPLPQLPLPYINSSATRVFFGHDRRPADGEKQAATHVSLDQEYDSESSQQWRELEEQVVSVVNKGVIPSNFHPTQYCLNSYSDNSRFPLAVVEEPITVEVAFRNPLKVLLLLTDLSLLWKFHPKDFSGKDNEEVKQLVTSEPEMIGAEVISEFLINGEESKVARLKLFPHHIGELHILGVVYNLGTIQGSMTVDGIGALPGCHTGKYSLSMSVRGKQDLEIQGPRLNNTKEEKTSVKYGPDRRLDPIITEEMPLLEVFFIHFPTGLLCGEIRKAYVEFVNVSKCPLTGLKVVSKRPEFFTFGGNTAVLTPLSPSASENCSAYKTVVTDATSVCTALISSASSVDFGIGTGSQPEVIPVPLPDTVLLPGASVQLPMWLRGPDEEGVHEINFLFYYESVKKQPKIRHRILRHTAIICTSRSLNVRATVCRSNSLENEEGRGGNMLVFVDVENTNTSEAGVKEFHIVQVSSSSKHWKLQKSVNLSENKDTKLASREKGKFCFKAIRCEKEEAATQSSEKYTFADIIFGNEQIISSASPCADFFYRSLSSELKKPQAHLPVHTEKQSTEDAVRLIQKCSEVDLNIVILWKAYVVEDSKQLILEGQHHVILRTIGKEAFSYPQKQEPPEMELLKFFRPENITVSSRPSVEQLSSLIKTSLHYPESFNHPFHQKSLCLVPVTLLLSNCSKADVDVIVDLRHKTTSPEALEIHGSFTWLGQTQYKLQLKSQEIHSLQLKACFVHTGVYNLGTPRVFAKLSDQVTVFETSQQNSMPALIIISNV
Chain of UniProt Q5BJH2 (Q5BJH2 whole entry, looked up): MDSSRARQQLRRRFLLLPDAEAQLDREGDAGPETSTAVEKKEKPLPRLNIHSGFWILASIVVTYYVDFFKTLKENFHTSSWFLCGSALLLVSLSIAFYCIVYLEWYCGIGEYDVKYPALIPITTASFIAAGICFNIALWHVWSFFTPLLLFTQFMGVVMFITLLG
Chain of UniProt Q99986 (Q99986 whole entry, looked up): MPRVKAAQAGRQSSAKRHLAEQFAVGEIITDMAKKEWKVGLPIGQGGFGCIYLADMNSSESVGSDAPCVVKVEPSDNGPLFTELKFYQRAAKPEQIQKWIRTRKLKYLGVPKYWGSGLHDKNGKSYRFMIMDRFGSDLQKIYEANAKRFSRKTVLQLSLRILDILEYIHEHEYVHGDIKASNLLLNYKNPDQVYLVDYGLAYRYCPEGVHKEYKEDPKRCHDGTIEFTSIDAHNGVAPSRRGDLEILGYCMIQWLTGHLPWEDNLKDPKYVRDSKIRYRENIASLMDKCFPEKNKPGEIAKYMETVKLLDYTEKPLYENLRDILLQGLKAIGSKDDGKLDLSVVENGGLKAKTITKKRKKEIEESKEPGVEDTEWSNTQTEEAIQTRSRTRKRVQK
Chain of UniProt P21796 (P21796 whole entry, looked up): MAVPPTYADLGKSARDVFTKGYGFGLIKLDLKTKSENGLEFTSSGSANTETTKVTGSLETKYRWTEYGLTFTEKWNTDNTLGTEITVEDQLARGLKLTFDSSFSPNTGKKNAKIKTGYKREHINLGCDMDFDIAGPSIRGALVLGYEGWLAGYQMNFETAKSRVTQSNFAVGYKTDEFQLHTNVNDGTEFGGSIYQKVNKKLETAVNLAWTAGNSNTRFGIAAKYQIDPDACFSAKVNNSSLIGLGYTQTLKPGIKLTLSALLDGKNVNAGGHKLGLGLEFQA
Chain of UniProt O94967 (O94967 whole entry, looked up): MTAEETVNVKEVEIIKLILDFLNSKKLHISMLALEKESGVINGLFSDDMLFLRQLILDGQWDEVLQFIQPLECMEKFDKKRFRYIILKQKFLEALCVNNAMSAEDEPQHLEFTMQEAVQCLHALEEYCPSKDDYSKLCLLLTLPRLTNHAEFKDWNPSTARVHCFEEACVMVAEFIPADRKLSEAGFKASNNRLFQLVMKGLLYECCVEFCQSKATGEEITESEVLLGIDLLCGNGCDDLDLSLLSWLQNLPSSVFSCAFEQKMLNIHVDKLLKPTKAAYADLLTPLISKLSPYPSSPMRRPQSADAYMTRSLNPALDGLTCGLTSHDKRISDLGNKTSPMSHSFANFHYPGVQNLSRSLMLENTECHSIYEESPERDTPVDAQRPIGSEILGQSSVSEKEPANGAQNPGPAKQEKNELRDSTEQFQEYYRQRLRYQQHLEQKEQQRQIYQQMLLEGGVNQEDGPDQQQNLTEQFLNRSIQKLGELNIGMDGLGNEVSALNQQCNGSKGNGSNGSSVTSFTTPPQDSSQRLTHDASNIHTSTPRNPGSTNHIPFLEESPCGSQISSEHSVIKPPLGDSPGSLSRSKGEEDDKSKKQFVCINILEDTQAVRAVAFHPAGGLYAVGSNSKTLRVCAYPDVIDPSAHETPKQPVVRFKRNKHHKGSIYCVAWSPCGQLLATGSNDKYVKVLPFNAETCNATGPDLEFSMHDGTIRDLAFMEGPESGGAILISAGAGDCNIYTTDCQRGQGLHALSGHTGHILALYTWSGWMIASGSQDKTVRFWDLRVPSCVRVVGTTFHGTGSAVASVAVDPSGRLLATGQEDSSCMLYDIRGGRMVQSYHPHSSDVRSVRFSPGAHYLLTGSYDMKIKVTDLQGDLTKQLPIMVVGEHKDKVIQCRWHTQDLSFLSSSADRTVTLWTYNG
Chain of UniProt Q9UEU0 (Q9UEU0 whole entry, looked up): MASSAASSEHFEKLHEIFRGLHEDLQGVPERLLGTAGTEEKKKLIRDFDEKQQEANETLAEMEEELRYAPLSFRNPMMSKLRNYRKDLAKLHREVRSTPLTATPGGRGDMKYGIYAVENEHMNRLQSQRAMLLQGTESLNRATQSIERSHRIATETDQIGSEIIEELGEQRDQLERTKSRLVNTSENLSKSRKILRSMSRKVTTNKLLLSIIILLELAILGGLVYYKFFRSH
Chain of UniProt P07951 (P07951 whole entry, looked up): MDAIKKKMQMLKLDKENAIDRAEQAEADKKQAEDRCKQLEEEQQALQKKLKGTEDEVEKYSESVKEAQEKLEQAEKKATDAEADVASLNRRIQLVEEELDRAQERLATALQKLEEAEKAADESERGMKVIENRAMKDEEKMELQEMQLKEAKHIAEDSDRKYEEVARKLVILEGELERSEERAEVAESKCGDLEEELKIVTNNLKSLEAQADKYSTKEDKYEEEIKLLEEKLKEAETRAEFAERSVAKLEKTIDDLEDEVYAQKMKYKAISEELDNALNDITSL

Target	log2 fold change [1]	log2 fold change [2]	log2 fold change [3]	log2 fold change [4]	log2 fold change [5]	log2 fold change [6]	log2 fold change [7]	log2 fold change [8]	log2 fold change [9]	log2 fold change [10]
VPS33B (UniProt Q9H267)	0.108	0.093	-0.039	-0.07	0.073	0.053	0.019	0.044	-0.076	-0.102
TRMT10A (UniProt Q8TBZ6)	-0.01	0.044	0.004	0.031	0.037	0.02	-0.015	0.271 (active)	0.038	-0.045
TRAPPC8 (UniProt Q9Y2L5)	0.024	0.118	-0.012	0.027	0.094	-0.007	-0.068	-0.018	-0.011	-0.036
XRCC5 (UniProt P13010)	0.103	0.178	-0.012	-0.038	0.079	0.037	0.11	-0.039	-0.059	-0.139
TMEM208 (UniProt Q9BTX3)	-0.021	0.032	0.101	0.046	0.13	0.011	-0.054	-0.098	-0.002	0.033
VPS50 (UniProt Q96JG6)	0.008	0.094	-0.003	-0.017	0.088	0.025	0.023	-0.019	-0.022	-0.021
TMEM41A (UniProt Q96HV5)	0.013	0.046	-0.02	-0.014	0.024	0.037	-0.04	0.013	-0.069	0.033
WDR47 (UniProt O94967)	0.038	0.065	-0.014	-0.002	-0.002	0.06	0.047	0	0.013	0.006
UHRF1BP1 (UniProt Q6BDS2)	-0.018	-0.01	0.011	0.033	0.001	0.008	-0.017	-0.009	-0.013	0.008
WDR4 (UniProt P57081)	0.058	0.106	0.131	-0.012	-0.046	0.223	0.061	0.011	0.031	0.053
TRAPPC2L (UniProt Q9UL33)	0.193	0.062	-0.037	-0.273	-0.047	0.001	-0.096	-0.008	-0.083	-0.031
UBR2 (UniProt Q8IWV8)	0.019	0.067	-0.108	0.051	0.045	0.046	-0.08	-0.189	0.016	0.018
TNPO3 (UniProt Q9Y5L0)	-0.01	0.132	0.068	-0.009	-0.014	0.029	0.023	-0.007	0.004	-0.03
TPM2 (UniProt P07951)	-0.05	0.009	0.417	0.021	-0.146	0.025	0.102	0.02	-0.069	0.101
VDAC1 (UniProt P21796)	-0.006	0	0.039	-0.003	-0.023	0.006	-0.004	0.005	0.006	0.067
TXNL1 (UniProt O43396)	-0.012	0.096	0.009	-0.031	-0.011	-0.018	0.014	0.016	-0.001	-0.077
VTI1B (UniProt Q9UEU0)	0.011	-0.008	-0.023	-0.02	0	0.03	-0.055	-0.036	0.022	0.046
WDR37 isoform 2 (UniProt Q9Y2I8)	0.039	0.006	-0.097	0.012	-0.026	-0.204	0.006	-0.144	0.01	-0.088
TMEM128 (UniProt Q5BJH2)	-0.048	0	0.06	0.034	-0.437	0.067	-0.081	-0.238	-0.182	0.084
TMEM70 (UniProt Q9BUB7)	-0.286	0.03	0.023	0.257	0.008	-0.09	-0.063	-0.039	-0.007	0.053
TPR (UniProt P12270)	-0.113	0.023	-0.001	-0.011	-0.098	0.174	-0.104	-0.118	0	-0.142
TRMT61A (UniProt Q96FX7)	-0.03	-0.062	-0.354 (active)	0.087	-0.059	-0.07	-0.017	-0.046	0.054	0.054
VRK1 (UniProt Q99986)	0.087	-0.055	0.119	-0.016	0.038	-0.024	-0.039	0.078	-0.044	-0.045
WASHC2A (UniProt Q641Q2)	0.008	-0.026	-0.025	0.002	0.004	0.058	-0.072	-0.037	0.029	-0.017
TMEM173 (UniProt Q86WV6)	0.028	0.018	-0.012	-0.078	0.068	0.019	-0.044	-0.032	0.02	-0.05
TNPO2 (UniProt O14787)	0.075	0.115	0.033	-0.064	0.077	0.017	0.018	-0.008	0.027	-0.008
VPS28 (UniProt Q9UK41)	-0.072	0.031	0.27	-0.011	0.009	0.023	0.009	0.001	-0.091	-0.043
